HDAC3 inhib = human HDAC3 inhibition. recombinant HDAC3, fluorogenic peptide/trypsin coupled, fluorescence. O15379. inhibition, % at 8.3 µM. AID 2718. 320,000 tested, 0.15% active; in the data active = inhibition above about 26%, passing the limit was not always enough; inconclusive = no clear call, values can overlap the other calls
Efflux pump mplx = inhibitors of Candida antifungal efflux pumps expressed in yeast; S. cerevisiae Candida pump triplex, Nile Red efflux; inhibition, % at 10 µM; 330,000 tested, 0.44% active; AID 485275;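 active = plate passing quality check with inhibition over a set limit, or well fluorescence over plate mean plus 4 SD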;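 note: Nile Red retained in pooled yeast measured as flow cytometry median fluorescence; 0% = buffer negative control and 100% = Enniatin B positive control; higher means more Nile Red kept so more efflux inhibition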
Rce1 inh = blocks yeast Ras-converting enzyme; 290,000 tested, 0.27% active; Q03530; yeast membranes, quenched prenylated peptide cleavage fluorescence; calls only;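 active = fall in fluorescence gain of 50% or more versus controls, with final raw signal at or below 3038400; inconclusive = same 50% fall but final raw signal above 3038400; inactive = fall in fluorescence gain under 50%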;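 note: plate controls were neutral control wells for no effect and wells lacking membranes for full effect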
Target sequence (Q03530 whole entry, looked up): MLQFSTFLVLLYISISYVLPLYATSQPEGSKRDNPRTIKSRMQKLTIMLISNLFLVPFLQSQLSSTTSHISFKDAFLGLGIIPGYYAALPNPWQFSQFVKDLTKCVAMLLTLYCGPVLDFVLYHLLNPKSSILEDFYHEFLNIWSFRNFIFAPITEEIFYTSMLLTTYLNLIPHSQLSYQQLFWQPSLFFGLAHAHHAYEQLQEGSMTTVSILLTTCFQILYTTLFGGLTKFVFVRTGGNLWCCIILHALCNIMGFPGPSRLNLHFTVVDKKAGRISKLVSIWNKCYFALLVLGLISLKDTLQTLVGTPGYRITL
ALR H2O2 inh = human ALR oxidase inhibition via reduced H2O2. P55789. purified ALR, DTT oxidation, H2O2 HRP-luminol luminescence. inhibition, % (test concentration not listed). 290,000 tested, 3.8% active;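 active = mean replicate inhibition above about 79%, with every replicate also reaching it, limit read from the data; inconclusive = only one of the two criteria met; inactive = mean below limit and not every replicate reaching it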
Target sequence (P55789 whole entry, looked up): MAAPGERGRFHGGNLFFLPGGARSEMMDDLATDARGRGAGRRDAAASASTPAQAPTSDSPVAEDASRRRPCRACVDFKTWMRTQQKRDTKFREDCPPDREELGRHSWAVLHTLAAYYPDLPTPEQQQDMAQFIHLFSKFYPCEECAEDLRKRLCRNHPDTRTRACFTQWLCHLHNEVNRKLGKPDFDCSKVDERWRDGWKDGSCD
Rtt109 HAT inh = C. albicans Rtt109 histone acetyltransferase inhibition; Q5AAJ8; purified Rtt109/Vps75, ThioGlo CoA-SH fluorescence, 4 h; inhibition, % at 34.9 µM; 330,000 tested, 0.16% active;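 active = inhibition of at least 50% in every replicate; inconclusive = best replicate reaches 50% inhibition but some replicates fall short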
GRK2 aptamer HTS = human GRK2 inhibition via aptamer displacement; bead flow cytometry, FAM-aptamer displacement from GRK2; 330,000 tested, 0.59% active; P25098; inhibition of aptamer binding, % at 10 µM;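 active = inhibition of aptamer binding above 40%, roughly 3 SD of noise, on plates passing a quality check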;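 note: median bead fluorescence of bound FAM aptamer so fluorescent compounds give negative values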
* hit, by the source's call. Sampled rows, rich in hits. Any-hit rate of the full collection: about 4.5%.

Results for Cc1ccc(-n2c([C@@H]3C[C@H]3c3ccccc3)n[nH]c2=S)cc1 ?
HDAC3 inhib: 4.3; Efflux pump mplx: 0.0; Rce1 inh: inactive; ALR H2O2 inh: 84.8*; Rtt109 HAT inh: 7.3; GRK2 aptamer HTS: 1.0

How did N#Cc1ccc(CSC2=NCCN2)cc1 do in these assays?
HDAC3 inhib: 0.0; Efflux pump mplx: 0.0; Rce1 inh: inactive; ALR H2O2 inh: 98.8*; Rtt109 HAT inh: -15.6; GRK2 aptamer HTS: 0.0

How did CCOC(=O)Cc1c(C)nc2c(-c3cccc(Br)c3)cnn2c1C do in these assays?
HDAC3 inhib: 10.4; Efflux pump mplx: -0.2; Rce1 inh: inactive; ALR H2O2 inh: 3.8; Rtt109 HAT inh: -38.1; GRK2 aptamer HTS: 0.0

What do the screens show for `CCN(C[C@H]1N[C@@](CC)(C(=O)OC)[C@H]2C(=O)N(Cc3ccccc3)C(=O)[C@@H]12)S(=O)(=O)c1ccc(OC(F)(F)F)cc1`?
Efflux pump mplx: -0.3; Rtt109 HAT inh: -3.0; GRK2 aptamer HTS: 0.0

How did Cc1nnc(SCc2nc3sc4c(c3c(=O)[nH]2)CCCC4)[nH]c1=O do in these assays?
HDAC3 inhib: 0.1; Efflux pump mplx: 0.1; Rce1 inh: inactive; ALR H2O2 inh: 98.4*; Rtt109 HAT inh: -6.9; GRK2 aptamer HTS: 1.0

How did COc1cccc(C2NC(=O)c3sc(=S)n(-c4ccccc4)c3N2)c1 (centres undefined) do in these assays?
HDAC3 inhib: -8.2; Efflux pump mplx: 0.0; Rce1 inh: inactive; ALR H2O2 inh: 97.4*; Rtt109 HAT inh: 24.2; GRK2 aptamer HTS: 2.0

Results for CCOC(=O)c1csc(-c2ccc(OC)c(OC)c2)n1 ?
HDAC3 inhib: -0.4; Efflux pump mplx: 0.0; ALR H2O2 inh: -24.2; Rtt109 HAT inh: -2.2; GRK2 aptamer HTS: 2.0

Results for CN1C(=O)/C(=C/c2ccc(C(=O)Nc3ccc(O)cc3C(=O)O)cc2)SC1=S ?
HDAC3 inhib: 10.5; Efflux pump mplx: -0.1; Rce1 inh: inactive; ALR H2O2 inh: 97.4*; Rtt109 HAT inh: -2.2; GRK2 aptamer HTS: 1.0

How did O=c1oc2ccccc2n1CSC1=NCCS1 do in these assays?
HDAC3 inhib: 2.6; Efflux pump mplx: 0.0; Rce1 inh: inactive; ALR H2O2 inh: 98.7*; Rtt109 HAT inh: inconclusive; GRK2 aptamer HTS: 0.0

What do the screens show for `CCN1C(=S)SC(=O)C1=C1C=C(C)N(CCO)C(C)=C1`?
HDAC3 inhib: -8.3; Efflux pump mplx: -0.1; Rce1 inh: inactive; ALR H2O2 inh: 99.4*; Rtt109 HAT inh: -2.5; GRK2 aptamer HTS: 0.0

What do the screens show for `COCCn1c(SC(C)C(=O)Nc2ccc(Cl)cn2)nnc1-c1ccncc1` (centres undefined)?
HDAC3 inhib: 0.1; Efflux pump mplx: 0.2; Rce1 inh: inactive; Rtt109 HAT inh: 0.8; GRK2 aptamer HTS: 3.0

Results for O=C1[C@@H]2C(c3cccnc3)=NO[C@@H]2C(=O)N1c1ccc(Br)cc1 ?
Efflux pump mplx: -0.3; ALR H2O2 inh: -2.8; Rtt109 HAT inh: 0.3; GRK2 aptamer HTS: 5.0

How did Cn1c(=S)[nH]c2ccccc21 do in these assays?
HDAC3 inhib: 19.0; Efflux pump mplx: 0.0; Rce1 inh: inactive; ALR H2O2 inh: 84.3*; Rtt109 HAT inh: 6.0; GRK2 aptamer HTS: 0.0

How did CCCc1nn2c(=O)cc(CSCC(=O)Nc3ccccc3)nc2s1 do in these assays?
HDAC3 inhib: -0.9; Efflux pump mplx: 0.1; Rce1 inh: inactive; ALR H2O2 inh: -0.8; Rtt109 HAT inh: -7.4; GRK2 aptamer HTS: 0.0

How did CC(C)CCCCCCNC(=S)Nc1ccc(S(=O)(=O)N2CCOCC2)cc1 do in these assays?
HDAC3 inhib: 29.4*; Efflux pump mplx: 2.5; Rce1 inh: inactive; ALR H2O2 inh: -2.3; Rtt109 HAT inh: 47.5; GRK2 aptamer HTS: 1.0

How did O=S(=O)(c1ccc(F)c(F)c1F)N1CCN(C(=S)Nc2ccccc2)CC1 do in these assays?
HDAC3 inhib: -3.9; Efflux pump mplx: 0.2; Rce1 inh: inactive; ALR H2O2 inh: -8.7; Rtt109 HAT inh: 4.1; GRK2 aptamer HTS: 10.0

How did O=C(NC(=S)N1CCN(Cc2ccc3c(c2)OCO3)CC1)c1cccc(Br)c1 do in these assays?
HDAC3 inhib: -4.5; Efflux pump mplx: -0.1; Rce1 inh: inactive; ALR H2O2 inh: -10.7; Rtt109 HAT inh: 14.9; GRK2 aptamer HTS: 4.0

What do the screens show for `Cc1ccc(C)c(NCc2n[nH]c(=S)n2-c2ccccc2)c1`?
HDAC3 inhib: 11.8; Efflux pump mplx: -0.2; Rce1 inh: inactive; ALR H2O2 inh: 85.7*; Rtt109 HAT inh: 6.0; GRK2 aptamer HTS: 2.0
